Reference: PubChem BioAssay (NCI)
Compounds without any hit were thinned out: in the full panel of roughly 79,000, 15% have a hit. Calls of active or inactive are those of the source. Cut-off read from the data, not from the text of the source: active = growth inhibition above about 70%; inactive = the rest.

What was measured:
[1] = NCI Yeast Anticancer Drug Screen. Data for the rad52 strain (AID 147);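 note: 0% = growth of vehicle-treated control cultures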; conditions: S. cerevisiae rad52 mutant growth inhibition, active compounds read high
Procedure, shortened: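 Measured: yeast growth inhibition. System: strain with a defined DNA damage repair alteration. Reference: vehicle-treated control cultures.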

[2] = NCI Yeast Anticancer Drug Screen. Data for the wt1 strain (AID 149);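 note: 0% = growth of vehicle-treated wt1 cultures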; conditions: S. cerevisiae wt1 strain (SPY 50644) growth inhibition, active compounds read high
Procedure, shortened: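 The wt1 strain was treated with compounds, and growth was compared with vehicle-treated cultures to give inhibition.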

[3] = NCI Yeast Anticancer Drug Screen. Data for the rad50EPP+ strain (AID 151);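 note: 0% = growth of vehicle-treated control cultures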; conditions: S. cerevisiae rad50 mutant strain, active compounds read high
Procedure, shortened: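 One strain with a rad50 alteration (rad50EPP+) was compound-treated, its growth then compared to that of vehicle controls.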

[4] = NCI Yeast Anticancer Drug Screen. Data for the mgt1 strain (AID 153); conditions: S. cerevisiae mgt1 mutant growth inhibition, active compounds read high
Procedure, shortened: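 After exposure of the mgt1 yeast mutant to compound, growth was measured and reported as inhibition compared with vehicle controls.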

[5] = NCI Yeast Anticancer Drug Screen. Data for the rad50 strain (AID 155);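 note: 0% = growth of vehicle-only cultures of the same strain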; conditions: S. cerevisiae rad50 strain growth inhibition, active compounds read high
Procedure, shortened: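 Cells are treated with compound, grown, and their growth is then scored against vehicle-only cultures of the same repair-deficient yeast strain.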

[6] = NCI Yeast Anticancer Drug Screen. Data for the mec2-1 strain (AID 157); conditions: S. cerevisiae mec2-1 strain, active compounds read high
Procedure, shortened: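 Test agents were screened against the mec2-1 yeast strain, with defined DNA repair or cell cycle alteration. Growth was scored as inhibition against vehicle-only controls.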

[7] = NCI Yeast Anticancer Drug Screen. Data for the rad14 strain (AID 159);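 note: 0% = growth of vehicle-treated control cultures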; conditions: S. cerevisiae rad14 strain growth inhibition, active compounds read high
Procedure, shortened: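 Readout: yeast growth inhibition, referenced to vehicle-only cultures. Strain bears a defined alteration in DNA damage repair.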

[8] = NCI Yeast Anticancer Drug Screen. Data for the sgs1 mgt1 strain (AID 161);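 note: 0% = growth of cultures given vehicle only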; conditions: S. cerevisiae sgs1 mgt1 strain, active compounds read high
Procedure, shortened: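 Test agents were incubated with a DNA-repair-mutant yeast strain. Growth was then read and compared against vehicle-treated controls.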

[9] = NCI Yeast Anticancer Drug Screen. Data for the CLN2oe strain (AID 163);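 note: 0% = growth of vehicle-only control cultures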; conditions: S. cerevisiae CLN2oe strain, active compounds read high
Procedure, shortened: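 Here, growth inhibition in a cell-cycle-altered yeast strain after compound exposure was quantified against vehicle control growth.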

[10] = NCI Yeast Anticancer Drug Screen. Data for the bub3 strain (AID 167); conditions: S. cerevisiae bub3 mutant strain, active compounds read high
Procedure, shortened: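 Part of a panel of yeast mutants defective in DNA damage repair or cell cycle regulation. Each strain is grown with compound, and inhibition is calculated relative to solvent-treated cultures.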

[11] = NCI Yeast Anticancer Drug Screen. Data for the wt2 strain (AID 169);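 note: 0% = growth of vehicle-treated yeast cultures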; conditions: S. cerevisiae wt2 strain growth inhibition, active compounds read high
Procedure, shortened: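 Genetically defined yeast strains from a DNA-repair/cell-cycle panel were used. Compound-exposed yeast growth was measured, and the inhibition was calculated relative to vehicle treatment.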

[12] = NCI Yeast Anticancer Drug Screen. Data for the mlh1 strain (AID 171);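 note: 0% = growth of vehicle-treated control cultures of the same strain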; conditions: S. cerevisiae mlh1 strain growth inhibition, active compounds read high
Procedure, shortened: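 Here the genetically defined yeast mutant is grown with each compound, and the extent to which its growth falls below that of vehicle-exposed cells is reported.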

[13] = NCI Yeast Anticancer Drug Screen. Data for the sgs1 strain (AID 173);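 note: 0% = growth of vehicle-only control cultures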; conditions: S. cerevisiae sgs1 mutant, active compounds read high
Procedure, shortened: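 Relative growth inhibition, referenced to vehicle, was determined in a yeast strain with a defined alteration affecting DNA damage repair or cell cycle control after compound exposure.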

[14] = NCI Yeast Anticancer Drug Screen. Data for the mlh1 rad18 strain (AID 175); conditions: S. cerevisiae mlh1 rad18 strain growth inhibition, active compounds read high
Procedure, shortened: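 In this whole-cell yeast screen, a strain with altered DNA damage repair is challenged with compound, and its growth is measured against matched vehicle-treated controls.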

[15] = NCI Yeast Anticancer Drug Screen. Data for the rad18 strain (AID 177); conditions: S. cerevisiae rad18 mutant growth inhibition, active compounds read high
Procedure, shortened: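 Screen uses a yeast strain with a defined lesion in DNA damage repair; compound effect is read as loss of growth compared to untreated vehicle cultures.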

[16] = at 5.0 µM (retest, dose inferred, filed as 0.5)
[17] = at 50.0 µM (retest, dose inferred, filed as 5.0)

Measured: growth inhibition

NC(=S)N/N=C\c1nccc2ccccc12
active: [1]; at 33.0 µM 95% | [1]; at 100.0 µM 99% | [2]; at 33.0 µM 76% | [2]; at 100.0 µM 99% | [3]; at 100.0 µM 97% | [4]; at 33.0 µM 97% | [4]; at 100.0 µM 99% | [5]; at 33.0 µM 97% | [5]; [17] 96% | [5]; at 50.0 µM 99% | [5]; at 100.0 µM 97% | [6]; at 11.0 µM 97% | [6]; at 33.0 µM 99% | [6]; [17] 98% | [6]; at 50.0 µM 99.5% | [6]; at 100.0 µM 99% | [7]; at 33.0 µM 98% | [7]; at 100.0 µM 99% | [8]; [17] 98% | [8]; at 50.0 µM 99% | [9]; at 33.0 µM 96% | [9]; at 100.0 µM 99% | [10]; at 33.0 µM 96% | [10]; [17] 97% | [10]; at 50.0 µM 99.2% | [10]; at 100.0 µM 97% | [11]; at 33.0 µM 97% | [11]; at 100.0 µM 99% | [12]; at 33.0 µM 97% | [12]; at 100.0 µM 99% | [13]; at 33.0 µM 99% | [13]; at 100.0 µM 99% | [14]; [17] 96% | [14]; at 50.0 µM 98.4% | [15]; at 33.0 µM 97% | [15]; at 100.0 µM 99%
inactive: [1]; at 1.2 µM -10% | [1]; at 3.7 µM -3% | [1]; at 11.0 µM 40% | [2]; at 1.2 µM -6% | [2]; at 3.7 µM -7% | [2]; at 11.0 µM 16% | [3]; at 1.2 µM 1% | [3]; at 3.7 µM -1% | [3]; at 11.0 µM -16% | [3]; at 33.0 µM 27% | [4]; at 1.2 µM -2% | [4]; at 3.7 µM -6% | [4]; at 11.0 µM 21% | [5]; at 1.2 µM -5% | [5]; at 3.7 µM -3% | [5]; [16] -151% | [5]; at 11.0 µM 46% | [6]; at 1.2 µM 4% | [6]; at 3.7 µM 46% | [6]; [16] 50% | [7]; at 1.2 µM -3% | [7]; at 3.7 µM 4% | [7]; at 11.0 µM 51% | [8]; [16] -64% | [9]; at 1.2 µM 0% | [9]; at 3.7 µM -11% | [9]; at 11.0 µM 35% | [10]; at 1.2 µM -9% | [10]; at 3.7 µM -15% | [10]; [16] -107% | [10]; at 11.0 µM 26% | [11]; at 1.2 µM -5% | [11]; at 3.7 µM -4% | [11]; at 11.0 µM 14% | [12]; at 1.2 µM 3% | [12]; at 3.7 µM -9% | [12]; at 11.0 µM 34% | [13]; at 1.2 µM -3% | [13]; at 3.7 µM 6% | [13]; at 11.0 µM 50% | [14]; [16] -135% | [15]; at 1.2 µM -1% | [15]; at 3.7 µM 3% | [15]; at 11.0 µM 39%
